Laboratory results from PubChem BioAssay (NCATS).
Results filed as inconclusive are left out. Calls of active or inactive are those of the source. Unless noted, calls follow the shape of the dose curve; as a rule, active = well fitted cell-killing curve with a large enough effect; inconclusive = small, poorly fitted or top-dose-only effect, or effect the other way; inactive = no such curve, though single readings can be large or run the other way.

Columns and labels:
[1] = Quantitative High-Throughput drug screen in 47 multiple myeloma cell lines against the NCATS MIPE library collection: VP6_DJ cell viability assay (AID 1919867); also: nearly all actives have a fitted effect of over 40% in size; also: potency is read from the fitted curve at half-maximal effect
Method in brief: (§1)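 Readout: median RLU from CellTiter-Glo after 5 min at room temperature. Preceding step was 48 h drug treatment of 500 cells/well at 37 °C, 5% CO2, with DMSO-only and media-only control wells.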

[2] = Quantitative High-Throughput drug screen in 47 multiple myeloma cell lines against the NCATS MIPE library collection: PE2_PLB cell viability assay (AID 1919869); also: nearly all actives have a fitted effect of over 35% in size; also: potency is read from the fitted curve at half-maximal effect
Method in brief: as §1

[3] = Quantitative High-Throughput drug screen in 47 multiple myeloma cell lines against the NCATS MIPE library collection: PCM6_Riken cell viability assay (AID 1919870); also: nearly all actives have a fitted effect of over 30% in size; also: potency is read from the fitted curve at half-maximal effect
Method in brief: as §1

[4] = Quantitative High-Throughput drug screen in 47 multiple myeloma cell lines against the NCATS MIPE library collection: RPMI8226_ATCC cell viability assay (AID 1919871); also: nearly all actives have a fitted effect of over 30% in size; also: potency is read from the fitted curve at half-maximal effect
Method in brief: as §1

[5] = Quantitative High-Throughput drug screen in 47 multiple myeloma cell lines against the NCATS MIPE library collection: OPM2_DSMZ cell viability assay (AID 1919872); also: nearly all actives have a fitted effect of over 30% in size; also: potency is read from the fitted curve at half-maximal effect
Method in brief: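 Luminescent ATP measurement with CellTiter-Glo gives viability, scaled between DMSO-only wells (100%) and media-only wells (0%). Cells, 500 per well, faced library compounds for 48 hours at 37C.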

[6] = Quantitative High-Throughput drug screen in 47 multiple myeloma cell lines against the NCATS MIPE library collection: KMS11_JCRBsus cell viability assay (AID 1919873); also: nearly all actives have a fitted effect of over 50% in size; also: potency is read from the fitted curve at half-maximal effect
Method in brief: as §1

[7] = Quantitative High-Throughput drug screen in 47 multiple myeloma cell lines against the NCATS MIPE library collection: KMS28BM_JCRB cell viability assay (AID 1919874); also: nearly all actives have a fitted effect of over 35% in size; also: potency is read from the fitted curve at half-maximal effect
Method in brief: as §1

[8] = qHTS drug screen for cell cycle checkpoint inhibitors in PARPi-resistant BRCA-mutant ovarian cancer cell lines. (AID 1963452; calls by dose curve; also: potency is read from the fitted curve at half-maximal effect); settings: PEO1/OlaR viability, CellTiter-Glo luminescence, 96 h; for Z-AUC: stronger effect = lower value
Method in brief: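 PEO1, PEO4 and PEO1/OlaR ovarian cancer cells, 600 per well, exposed 96 h at 37C to a dilution series. Viability read by CellTiter-Glo luminescence, normalized to DMSO and empty wells; activity summarized as Z-AUC.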

[9] = qHTS for identification of novel therapeutic agents for treatment of microphthalmiaassociated transcription factor (MiT) renal cell carcinoma (RCC) (AID 1963991; calls by dose curve; also: potency is read from the fitted curve at half-maximal effect); settings: CellTiter-Glo, 48 h; for Potency: active = Z-AUC below -0.8 in all three lines; for z-score: stronger effect = lower value
Method in brief: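 Curves over 11 concentrations were fitted to CellTiter-Glo luminescence, scaled between empty wells (0%) and DMSO (100%) viability. Cells were UOK109, UOK124 and UOK145 TFE3-fusion RCC lines at 500/well, exposed 48 hours at 37 C.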

[10] = Quantitative High-Throughput drug screen in 47 multiple myeloma cell lines against the NCATS MIPE library collection: UTMC2_PLB cell viability assay (AID 1919868); settings: CellTiter-Glo ATP luminescence, 48 h; viability (% of DMSO control): at 45.8 µM (top of the series) unless noted; also: nearly all actives have a fitted effect of over 55% in size
Method in brief: as §1

[11] = measured here: PEO1 parental Z-AUC
[12] = TFE3-RCC UOK109 viability, measured here: UOK109 Z-AUC
[13] = TFE3-RCC viability, measured here: UOK124 Z-AUC
[14] = TFE3-RCC viability, measured here: UOK145 Z-AUC

Row | Structure (SMILES) | Potency [1] | Potency [2] | Potency [3] | Potency [4] | Potency [5] | Potency [6] | Potency [7] | Z-AUC [8] | Z-AUC [8, 11] | Z-AUC ([8]; measured here: PEO4 Z-AUC) | Potency ([9]; TFE3-RCC UOK109 viability) | z-score [9, 12] | z-score [9, 13] | z-score [9, 14] | Potency [8] | viability (% of DMSO control) [10]
1 | Cc1nc(Nc2n[nH]c3c2CN(C(=O)N[C@H](CN(C)C)c2ccccc2)C3(C)C)c2sccc2n1 | 372 nM (active) | 833 nM (active) | 1870 nM (active) | 1320 nM (active) | 3720 nM (active) | 37.2 nM (active) | 37.2 nM (active) | -0.766 (inactive) | -0.524 | -1.06 |  |  |  |  |  | 
2 | CN(c1ncccc1CNc1nc(Nc2ccc3c(c2)CC(=O)N3)ncc1C(F)(F)F)S(C)(=O)=O | 2640 nM (active) | 3320 nM (active) | 2350 nM (active) | 8330 nM (active) | 7430 nM (active) | 2640 nM (active) | 6620 nM (active) | -0.236 (inactive) | -0.701 | -0.665 |  |  |  |  |  | 
3 | CCN1CCN(CC(=O)Nc2ccc(-c3cccc4c(=O)cc(N5CCOCC5)oc34)c3sc4ccccc4c23)CC1 | 469 nM (active) | 833 nM (active) | 1480 nM (active) | 1870 nM (active) | 3720 nM (active) | 332 nM (active) | 4690 nM (active) | -1.21 (inactive) | -0.89 | -0.929 | 2640 nM (active) | -2 | -1.8 | -2.12 |  | 
4 | CCc1c2c(nc3ccc(O)cc13)-c1cc3c(c(=O)n1C2)COC(=O)[C@]3(O)CC | 662 nM (active) | 148 nM (active) | 296 nM (active) | 1320 nM (active) | 1180 nM (active) | 662 nM (active) | 74.3 nM (active) |  | -3.8 | -3.13 | 469 nM (active) | -1.63 | -2.08 | -2.56 | 6.2 nM (active) | 
5 | O=C(c1cncc(Br)c1)N1CCC(N2CCCC2)CC1 | inactive | inactive | inactive | inactive | inactive | inactive | inactive | -0.226 (inactive) | -0.235 | 0.232 |  | 0.796 | 0.785 | 0.752 |  | 
6 | COc1cccc2nc(-c3cccs3)nc(NN3C(=O)C=C(C)C3=O)c12 | 37.2 nM (active) | 418 nM (active) | 41.8 nM (active) | 2090 nM (active) | 1480 nM (active) | 8.3 nM (active) | 33.2 nM (active) |  | -1.8 | -2.06 |  |  |  |  | 4360 nM (active) | 
7 | Cc1cc(N2CCOCC2)cc2[nH]c(-c3c(NC[C@@H](O)c4cccc(Cl)c4)cc[nH]c3=O)nc12 | 148 nM (active) | 148 nM (active) | 332 nM (active) | 469 nM (active) | 3720 nM (active) | 26.4 nM (active) |  | -0.44 (inactive) | -0.435 | -0.57 |  |  |  |  |  | 
8 | O=C(O)[C@H](Cc1c[nH]c2ccccc12)N1C(=O)c2ccccc2C1=O | 48100 nM (active) |  |  |  | inactive | inactive | inactive | 1.05 (inactive) | 0.982 | 0.872 |  | 0.59 | 0.462 | 0.777 |  | 115% [at 92.2 µM] (active)
9 | CC1=C(CO)C(=O)O[C@@H]([C@@H](C)[C@H]2CC[C@H]3[C@@H]4C[C@H]5O[C@]56[C@@H](O)C=CC(=O)[C@]6(C)[C@@H]4CC[C@]23C)C1 | 166 nM (active) | 166 nM (active) | 166 nM (active) | 187 nM (active) | 296 nM (active) | 93.5 nM (active) | 132 nM (active) |  |  |  |  |  |  |  |  | 
10 | COc1cc2c(Nc3ccc(NC(=O)c4ccccc4)cc3)ncnc2cc1OCCCN1CCOCC1 | 14800 nM (active) | 20900 nM (active) | 16600 nM (active) | 23500 nM (active) |  |  |  | 0.665 (inactive) | 0.378 | -0.00174 |  |  |  |  |  | 
11 | CC(C)(C)OC(=O)Nc1ccc(-c2cc(C(=O)NCCCCCCC(=O)NO)no2)cc1 | 833 nM (active) | 2640 nM (active) | 1870 nM (active) |  | 2640 nM (active) |  | 1050 nM (active) | -0.0304 (inactive) | 0.0473 | 0.196 |  |  |  |  |  | 
12 | CCNC(=O)Nc1ccc2ncc(Nc3ccc(C)cc3)nc2n1 | 662 nM (active) | 3720 nM (active) | 935 nM (active) |  | inactive | 18700 nM (active) |  |  |  |  |  |  |  |  |  | 
13 | O=C1CCC[C@@H]2[C@H]3CCC[N+]4([O-])CCC[C@@H](CN12)[C@@H]34 (stereo partly drawn) | 6620 nM (active) | inactive | inactive |  | inactive |  |  |  |  |  |  | 0.308 | 0.251 | 0.512 |  | 
14 | COc1cccc2c(NCc3ccccc3)nc(-n3c(N)nc4ccccc43)nc12 | 4180 nM (active) | 5260 nM (active) | 2350 nM (active) |  | 8330 nM (active) | 2640 nM (active) | 2960 nM (active) | -0.255 (inactive) | 0.136 | -0.014 |  |  |  |  |  | 
15 | O=C(O)Cn1nnc(-c2cc(N3CCC(Oc4cc(F)ccc4Br)CC3)no2)n1 | inactive | inactive | inactive | inactive |  | inactive | inactive |  |  |  |  | 0.654 | 0.371 | 1.36 |  | 
16 | C=C1C(=CC=C2CCCC3(C)[C@@H]([C@H](C)C=CC=CC(O)(CC)CC)CC[C@@H]23)C[C@@H](O)C[C@@H]1O (stereo partly drawn) | 10500 nM (active) | 23500 nM (active) | 33200 nM (active) |  |  | 23500 nM (active) | 20900 nM (active) |  |  |  |  |  |  |  |  | 
